Hit rate of the full screen: of about 69,000 compounds, about 8,600 (12%) showed an effect of 50% or more. Shown is part of a subset that was picked to be rich in strong results.
test system: Plasmodium berghei; assay: Screen against P. berghei liver stage (PbLuc), transformed with Luciferase, at 10uM; type: functional, HepG2; conditions: tested at 10 uM

SMILES | INHIBITION [%]
COC(=O)c1cc2c(=O)n(C3CCCC3)ccc2nc1C | 46.1
O=C(c1ccccn1)N1CCC(c2nc(O)cc(-c3ccncc3)n2)C1 (stereo not given) | 19.6
O=C(Nc1cccc(CN2CCOC2=O)c1)N1CCCC1 | 53.8
COc1cc2nc3n(c(=O)c2cc1OC)CCN(C(=O)C(C)(C)C)CC3 | 32.3
CC(Oc1cc(Cl)cc(Cl)c1)C(=O)NCCC(=O)N(C)C (stereo not given) | 30.7
Cc1cccc(NCc2nn(C)c(=O)[nH]2)c1 | 59.8
Cc1ccc(N2CCO[C@H]3CN(Cc4ccccn4)C[C@H]32)nn1 | 50.9
Cc1noc([C@@H]2CCO[C@@H]3CCN(Cc4ccc(C)s4)C[C@@H]32)n1 | 53.2
CC(=O)N1CCC(c2n[nH]cc2-c2ccnc(N)c2)C1 (stereo not given) | 37.5
CC(=O)N1CCc2nc(C3CCN(C(=O)c4ccccc4)C3)ncc2C1 (stereo not given) | -29.8
NS(=O)(=O)N1CCc2ccc(NC(=O)CC(F)(F)F)cc21 | 63.3
CN(Cc1nc(CC2CC2)no1)CC1COc2ccccc2O1 (stereo not given) | 29.6
CC(=O)NCC1CCCN(Cc2nc(Cc3ccccc3F)no2)C1 (stereo not given) | 20.4
O=C([C@H]1CCS(=O)(=O)[C@@H]2CN(Cc3ccc(F)cc3)C[C@H]12)N1CCCC1 | 12.7
CC(C)NC(=O)N1CCN(CCn2cccn2)c2ncccc2C1 | 5.89
CCC(C(=O)NC)N(c1cccc(C)c1)S(C)(=O)=O (stereo not given) | 0.547
COCCCC1CCCN(Cc2c(C)ccc3ncccc23)C1 (stereo not given) | 5.41
CC(NC(=O)NC1CCN(Cc2ccccn2)CC1)c1ccco1 (stereo not given) | 36.8
O=C(NCCC1CCCCO1)c1coc(COc2ccc(F)cc2)n1 (stereo not given) | 77.8
CN(Cc1ccc(F)cc1)Cc1cc2c(cc1Br)OCCO2 | 44.8
CCn1nc(C)cc1C(=O)N1CC[C@H](OC)[C@H]2CN(CC3CC3)C[C@H]21 | -6.39
CCS(=O)(=O)c1ccc(N2CCC(NC(=O)C3CCCCC3)CC2)cc1 | 37.7
CCOC1CCCN(C(=O)c2cnc3c(cnn3C3CCCC3)c2)C1 (stereo not given) | 24
CN(C(=O)c1ccc(C#N)cc1)C1CCN(c2ccccn2)CC1 | -39.5
CC(=O)N1CCO[C@@H]2CN(Cc3ccccc3Cl)C[C@@H]2C1 | 38.5
Cc1nc(C2CCCNC2)cc(N(Cc2c(C)nn(C)c2C)C2CC2)n1 (stereo not given) | -21.5
O=C(c1cccnc1)N1CCN(c2ccc(-n3cccc3)nn2)CC1 | 0.647

SMILES | INHIBITION [%]
CCc1nc(C2CCCN2Cc2ncc(C)c(OC)c2C)no1 (stereo not given) | 11.4
N#Cc1ccccc1CN(CCO)Cc1ccsc1 | 36.4
Cc1nc([C@@H]2C[C@@H]3CCN(C(=O)c4ccsc4)C[C@H]3O2)no1 | 18.5
O=S(=O)(Cc1ccc(F)cc1)NCc1ccco1 | 52.1
COc1ccc([C@@H](C)n2ccnc2-c2cc3n(n2)CCCNC3)cc1 | 15
Cn1cc(NC(=O)Nc2cccc3cccnc23)ccc1=O | 37.9
N#Cc1ccc(N2CCCC3(CCN(c4cccnc4)CC3)C2)cc1 | 85.6
Cc1ccc(Cl)cc1-n1nnnc1C1(N2CCCC2)CCCC1 | 33
Cc1ccc(C(=O)NCC2(O)CCOCC2)cc1F | 48.4
O=C(c1ccsc1)N1C[C@@H]2OCCN(CCN3CCCC3)[C@@H]2C1 | 82.3
COCCOCCSc1nnc(Cc2ccccc2F)o1 | 6.88
CC1CN(CC(=O)NC(=O)NCc2ccccc2)CCO1 (stereo not given) | 5.53
COc1ccc(Br)cc1CN(C)C(C)c1nc(C(C)C)no1 (stereo not given) | 3.73
CCc1cc(CNC(=O)Nc2cc(F)ccc2N2CCCCC2)on1 | 26.6
CC(C(=O)N1CCN(c2ccccc2)CC1)n1cc(Br)cn1 (stereo not given) | -35.4
Cn1ccnc1C(=O)N[C@@H]1CN(Cc2cccs2)[C@@H]2CCCO[C@@H]21 | 22.2
CCOCCCNc1cc(C)nn2cnnc12 | 25.3
Cc1nc(CCC(=O)NC2CCC2)cc(C2CCCNC2)n1 (stereo not given) | 26.8
O=C1Nc2ccccc2/C1=C1\CCCN1 | 43.4
Cc1nsc(N2CCN(CC(=O)N(C3CC3)C(C)C3CC3)CC2)n1 (stereo not given) | 22.6
Cc1cc(CN(C)C(=O)C(c2ccccc2)N2CCSCC2)no1 (stereo not given) | 17.5
CC1CCN(CCNC(=O)c2scnc2Cl)CC1 | 40.2
CC(C)CCN1C2(CCN(C(=O)N(C)C)C2)c2ccccc2S1(=O)=O (stereo not given) | 6.55
N#CC1(C(=O)N2CCOC(c3ccc(Cl)cc3)C2)CCCC1 (stereo not given) | 57.1
COC(=O)CNC(=O)CCc1cc(Br)cs1 | 7.19
Cc1nc(N2CCCCC2)ncc1-c1cc(=O)[nH]c(N2CCCC2)n1 | 68.1
COc1cc(CNCc2c(C)nn(C)c2N(C)C)ccn1 | 42.6

SMILES | INHIBITION [%]
Cc1ccc(CN2CC[C@H]3[C@@H]2CCC(=O)N3CCN2CCCC2)s1 | 32.4
CCC/C=C/c1ccc(CN2CCCC2)cn1 | -4.51
CN(C)C(=O)CNC(=O)c1ccc2ccc(N(C)CC3CC3)n2c1 | 26
Cc1cc(CN2CCN(c3nn4cc(C)nc4s3)CC2)on1 | 37
COCCCN(Cc1cnc(N2CCCC2)nc1)C1CCN(C)CC1 | 10.3
Cc1csc2c(N3CCC(NCCCc4ccncc4)CC3)ncnc12 | 43.5
Cc1ccc(-c2nnc(SCC(=O)O)n2-c2ccccc2)cc1 | 5.11
Cc1ccccc1C(C)NC(=O)c1ccc(=O)n(C)c1 (stereo not given) | 25.5
Cc1cnn(C2CN(CC(O)Cn3cccn3)C2)c1 (stereo not given) | 36.6
CC(C)NC(=O)N1CCCn2cnc(CO)c2C1 | -3.77
CNC(=O)NC(=O)CCN1CCN(c2ccc(C(=O)OC)cc2)CC1C (stereo not given) | 23.7
Cc1ccc(S(=O)(=O)N2C[C@H]3C[C@H](NC(=O)c4cnn(C)c4)[C@H]3C2)cc1 | 78.5
O=C(NC1CC1)[C@H]1CC[C@@H]2[C@@H](CCN2c2ncc(F)cn2)O1 | 50.1
CC(=O)N1CCCCCC1C1CCN(Cc2nc(C3CC3)no2)CC1 (stereo not given) | 55.4
N#Cc1ccnc(SCC2CN=C(N3CCOCC3)S2)c1 (stereo not given) | 52.6
COc1ccc(S(=O)(=O)C(F)(F)F)cc1NC(=O)CSC | 63.7
Cc1ncnc2c1CCN(C(=O)Cc1ccccn1)CC2 | 14.1
COc1ccc(CN2C[C@@H](OCc3csc(C)n3)[C@H]3COC[C@H]32)cc1 | -21.5
NC1CCC(n2cc(C(=O)NC3CCc4ccccc4C3)nn2)CC1 (stereo not given) | 25.5
Cc1cnn(C2CN(CC(=O)N(C)Cc3cccs3)C2)c1 | 52.2
Cn1ccc(NC(=O)CN2C[C@@H]3CC[C@H]2CN(S(C)(=O)=O)C3)n1 | 53.3
CSCC(C)(O)CNS(=O)(=O)c1ccc(F)cc1 (stereo not given) | 12.3
O=C(c1ccc(Cl)cc1)N1CCCn2nnc(Cn3cccn3)c2C1 | 10.8
CCC(NC(=O)CC1CCN(CC)CC1)c1cn2cccnc2n1 (stereo not given) | -15.3
Cc1oncc1C(=O)N1CCC2(CCN(Cc3cccc(F)c3)C2=O)C1 (stereo not given) | 1.48
O=c1[nH]c2cn(-c3ccc(F)cc3)c(=O)n2n1Cc1cccc(Cl)c1 | 9.48
Cc1csc(NC(=O)C2(C)CN(C)CCO2)n1 (stereo not given) | 12.235

SMILES | INHIBITION [%]
CCOCC1CN(c2ccc(C)nn2)Cc2cnn(CC)c21 (stereo not given) | 48.4
Cn1cc(CN2C[C@H]3CCC[C@@H](CNc4nccn4C)[C@H]3C2)cn1 | 23.1
Cc1csc(N2CCCN(C(=O)Cn3cncn3)CC2)n1 | -52.5
CN(C)CCO[C@@H]1CC[C@H]2[C@H]1OCCN2C(=O)c1ccncc1 | 29.3
Nc1cc(C(=O)N2CCC3(CC2)Nc2ccccc2NC3=O)ccn1 | -31.5
Cc1nc(C2CCCN2C(=O)c2csc3c2CCCC3)no1 (stereo not given) | 15.3
CCN1CCN(c2ccc(C(=O)NCCn3ccnc3)cc2F)CC1 | 38.8
N#Cc1ccccc1N1CCN(C(=O)NCC(=O)N2CCCC2)CC1 | -9.1
CS(=O)(=O)CCN1CCC(Nc2c(Cl)cccc2C#N)CC1 | 52.6
Cc1nnc2n1CCN(Cc1csc(-c3ncccn3)n1)C2 | 26.4
CN(C)CCN(Cc1cccc(F)c1)C(=O)c1ccc2nccn2c1 | 2.91
CN(C)CCOCc1cncc2c1CCN(Cc1ccccn1)C2 | -8.51
CN(Cc1ccncc1)C1CC2(CCN(C(=O)c3ccnnc3)CC2)C1 | -5.63
CCc1cnc(CN(C)C2CCN(CC(=O)Nc3nccs3)C2)o1 (stereo not given) | 52.3
CC(C(=O)N1CCC(Nc2cccnn2)CC1)n1ccnc1 (stereo not given) | 23.4
O=C(Nc1cnn(-c2ccccc2Cl)c1)NC1CCC(O)CC1 (stereo not given) | -66.7
Cc1oc(-c2cc(F)cc(F)c2)nc1CN1C[C@@H](C)NC[C@@H]1C | -6.61
CCn1ncc2c1CCCC2NCc1ccc2c(c1)OCCO2 (stereo not given) | 1.51
Cc1ccc(S(=O)(=O)N2C[C@H]3C[C@H](NC(=O)C(C)C)[C@H]3C2)cc1 | 19.6
Cc1ccc(C(=O)N2CCCC(c3nncn3C)C2)c(C)c1 (stereo not given) | 45.1
Cc1noc([C@H]2C[C@H]3OCC[C@H]3N(Cc3ccc4c(c3)OCO4)C2)n1 | 17.6
COc1ccc(CCN2CCCC(CN(C)Cc3ccc(C)o3)C2)cc1 (stereo not given) | 70.6
CN1CCCC(c2cccc(-c3cccc(Cl)c3)n2)C1 (stereo not given) | 64.7
Cc1ccc(C(=O)NCCCNc2ccc(C(F)(F)F)cn2)cc1 | 51.85

Reference: ChEMBL document CHEMBL4513216, “Probing the Open Global Health Chemical Diversity Library for Multistage-Active Starting Points for Next-Generation Antimalarials” (ACS Infect Dis, 2020)
